G9a block – qHTS Assay for Inhibitors of Histone Lysine Methyltransferase G9a | Potency, µM (doses to about 102 µM), inactives show at the highest dose activity, negative = inhibition, actives largely listed as inhibitors | G9a H3K9 monomethylation, AlphaScreen, 2 h | 350,000 tested, 8.8% active; further: on the % scale 0 is the no-effect control and ±100 the full control effect; nearly all actives have a fitted effect of over 75% in size
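Using a bead-based AlphaScreen, monomethylated H3K9 product from 2 h room-temperature reactions (G9a 20 nM, peptide 500 nM, SAM 20 uM) was detected with 0.5 ug/mL rabbit anti-H3K9me1 antibody.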
L3MBTL1 inh – qHTS Assay for the Inhibitors of L3MBTL1 | Lethal(3)malignant brain tumor-like protein 1 (Homo sapiens), Q9Y468 | AlphaScreen L3MBTL1–H3K9me1 peptide binding | Potency, µM (highest dose often 57.1 µM), for the others: at the highest dose activity, negative = inhibition, hits mostly inhibitors | 230,000 tested, 0.66% active; further: on the % scale 0 is the no-effect control and ±100 the full control effect; nearly all actives have a fitted effect of over 60% in size
Target sequence (Q9Y468 whole entry, looked up): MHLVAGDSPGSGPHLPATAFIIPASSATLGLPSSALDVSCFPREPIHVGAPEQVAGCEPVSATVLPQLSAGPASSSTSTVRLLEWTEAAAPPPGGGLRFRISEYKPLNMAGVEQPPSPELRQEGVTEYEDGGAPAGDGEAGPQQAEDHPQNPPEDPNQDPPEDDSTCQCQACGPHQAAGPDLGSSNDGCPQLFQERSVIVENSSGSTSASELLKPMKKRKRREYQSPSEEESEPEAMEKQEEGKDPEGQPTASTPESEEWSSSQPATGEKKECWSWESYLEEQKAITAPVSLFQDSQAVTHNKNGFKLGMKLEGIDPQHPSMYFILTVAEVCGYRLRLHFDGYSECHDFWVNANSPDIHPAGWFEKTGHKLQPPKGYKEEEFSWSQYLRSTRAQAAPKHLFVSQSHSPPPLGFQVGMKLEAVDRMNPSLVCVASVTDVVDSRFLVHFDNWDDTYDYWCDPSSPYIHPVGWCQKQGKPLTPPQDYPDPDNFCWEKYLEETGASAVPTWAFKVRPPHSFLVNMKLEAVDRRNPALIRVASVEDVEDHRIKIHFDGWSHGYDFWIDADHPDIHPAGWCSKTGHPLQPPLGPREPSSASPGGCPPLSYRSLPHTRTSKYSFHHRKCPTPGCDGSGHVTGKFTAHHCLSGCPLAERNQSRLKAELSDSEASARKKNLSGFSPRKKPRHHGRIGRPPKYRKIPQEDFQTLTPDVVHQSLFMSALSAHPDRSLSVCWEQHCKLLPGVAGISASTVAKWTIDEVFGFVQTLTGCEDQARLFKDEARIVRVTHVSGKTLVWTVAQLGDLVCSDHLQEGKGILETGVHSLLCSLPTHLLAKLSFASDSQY
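First, the protein-peptide complex forms for 30 min at room temperature (L3MBTL1 50 nM, biotinylated H3K9me1 peptide 75 nM). Next, compounds are pin-transferred and incubated 30 min. Finally, AlphaScreen beads are added and read after 30 min.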
BAZ2B block – qHTS Assay for Inhibitors of BAZ2B; AID 504333, 2011; AlphaScreen BAZ2B-H3K14Ac peptide displacement; 360,000 tested, 4.4% active; Bromodomain adjacent to zinc finger domain protein 2B (Homo sapiens), Q9UIF8; Potency, µM (series often up to 114 µM), inactives show top-dose activity change, negative = inhibition, actives largely listed as inhibitors; further: on the % scale 0 is the no-effect control and ±100 the full control effect; nearly all actives have a fitted effect of over 60% in size
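BAZ2B 50 nM plus b-H3(5-23)K14Ac 50 nM, PBS pH 7.4/0.01% Tween-20, 30 min RT; compound added (max 110 uM), 30 min RT; streptavidin donor/Ni-chelate acceptor beads 10 ug/mL final, 20 min dark; AlphaScreen read.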
JMJD2A Tudor inh – qHTS Assay for Inhibitors of JMJD2A-Tudor Domain; Lysine-specific demethylase 4A (Homo sapiens), O75164; AlphaScreen JMJD2A-Tudor / H3K4me3 peptide binding; Potency, µM (top dose mostly 114 µM), inactives show at the highest dose activity change, negative = inhibition, hits mostly inhibitors; 390,000 tested, 4.4% active; AID 504339, 2011; further: on the % scale 0 is the no-effect control and ±100 the full control effect; nearly all actives have a fitted effect of over 50% in size
Sfp inh – qHTS Assay for Inhibitors of Bacillus subtilis Sfp phosphopantetheinyl transferase (PPTase) | 4'-phosphopantetheinyl transferase ffp (Bacillus subtilis), Q9F4F7 | AID 1490, 2009 | Biochemical Sfp PPTase activity, qHTS | 310,000 tested, 3.5% active | Potency, µM, without a hit: largest response in the series, negative = inhibition, actives largely listed as inhibitors;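 further: the enzyme is Sfp with the accession as filed and its product quenches rhodamine fluorescence; 0% = enzyme reaction without inhibitor and -100% = no enzyme wells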
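Fluorescence-quenching assay with 15 nM Sfp, 5 uM rhodamine-CoA and 12.5 uM BHQ-2-labelled ybbR peptide in pH 7.6 Hepes/MgCl2 buffer. Enzyme was pre-incubated with compound for 15 min at room temperature. Rate was taken from the 30-min fluorescence change (525/598 nm).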
HP1b binding inh – HTS for Inhibitors of HP1-beta Chromodomain Interactions with Methylated Histone Tails. Potency, µM (titrated, usually from 114 µM), for inactives: top-dose activity change, negative = inhibition, most hits filed as inhibitors. Chromobox protein homolog 1 (Homo sapiens), P83916. AID 540317, 2011. AlphaScreen HP1-beta / biotin-H3K9me3 peptide binding. 390,000 tested, 0.56% active; further: nearly all actives have a fitted effect of over 70% in size
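Compound inhibition of the preformed complex between 50 nM HP1-beta and 50 nM biotinylated H3K9me3 peptide was read by AlphaScreen. Buffer was PBS pH 7.4 with 0.01% Tween-20. Incubations ran 30 min at room temperature, with 10 ug/mL donor/acceptor beads.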
* = called active by the depositor; [ ] = another dose, or the depositor's remark. Most compounds without a hit are left out; they make up all but 12% or so of the library. The call rests on the fitted dose curve; in most records, active means well fitted curve in the direction sought with a large enough effect; inconclusive means small, poorly fitted or top-dose-only effect, or another doubt; inactive means no such curve, though single readings can be large; an effect the other way counts as inactive or inconclusive. Potency means the concentration at half of the fitted maximal effect.

CCSc1ccc2nnc(-c3ccc(F)cc3)n2n1 was read as G9a block 17.8µM*, L3MBTL1 inh 5.5%, BAZ2B block -0.3%, JMJD2A Tudor inh 8.4%, Sfp inh 4.1% and HP1b binding inh 46.8%.
Cc1cc(C(c2cc(C)c(N)c(C)c2)c2ccco2)cc(C)c1N was read as JMJD2A Tudor inh 79.4µM* and HP1b binding inh 79.4µM*.
CC1CCN(C(c2ccccc2)c2sc3nc(-c4ccco4)nn3c2O)CC1 (stereo not drawn) was read as G9a block -21.3%[59 µM], BAZ2B block -21.2%, JMJD2A Tudor inh -11.4% and HP1b binding inh 10.2%.
Screening CCc1ccccc1NC(=O)c1ccc(Cn2nc(N3CCN(c4ccccc4)CC3)ccc2=O)o1 returned G9a block inconclusive, BAZ2B block -35.3%, JMJD2A Tudor inh inconclusive and HP1b binding inh 5.1%.
`O=S(=O)(c1ccc2c(c1)CCCC2)N1CCN(c2nc(-c3cccs3)nc3ccccc23)CC1` gave JMJD2A Tudor inh -12.8% and HP1b binding inh 19.0%.
Cc1cc(C)c(NC(=O)C(=O)NCC(c2cccnc2)N2CCN(c3ccccc3F)CC2)c(C)c1 (stereo not drawn) was read as G9a block -1.9%[59 µM], BAZ2B block -16.9%, JMJD2A Tudor inh 8.6% and HP1b binding inh 43.7%.
Screening O=C(Nc1ccc2c(c1)OCO2)c1cnc2n(c1=O)CCS2 returned G9a block inconclusive, L3MBTL1 inh -30.6%, BAZ2B block 10.5%, JMJD2A Tudor inh -11.9%, Sfp inh -7.6% and HP1b binding inh 25.0%.
Screening CCOc1ccc(-n2ccnc(SCC(=O)Nc3ccc(OC)cc3OC)c2=O)cc1 returned G9a block 35.5µM*, L3MBTL1 inh -9.3%, BAZ2B block inconclusive, JMJD2A Tudor inh inconclusive and HP1b binding inh -14.5%.
Screening COC(=O)c1ccccc1C(=O)N1CCCC(CCC(=O)NCc2ccc(F)c(F)c2)C1 (stereo not drawn) returned G9a block 5.62µM*, L3MBTL1 inh -2.8%, BAZ2B block -26.4%, JMJD2A Tudor inh -3.5%, Sfp inh -11.2% and HP1b binding inh 48.8%.
`COC(=O)c1ccc(N2C(=O)CC(Sc3n[nH]c(C)n3)C2=O)cc1` (stereo not drawn) gave G9a block 2µM*, L3MBTL1 inh 0.9%, BAZ2B block 0.3%, JMJD2A Tudor inh -3.4%[11.4 µM], Sfp inh inconclusive and HP1b binding inh 0.2%.
`Nc1ncnc2c1nc(Br)n2C1OC(CO)C(O)C1O` (stereo not drawn) gave Sfp inh -1.6%.
`COc1cc(NC(=O)CCn2cnc3ccccc3c2=O)cc(OC)c1` gave G9a block 6.7%[59 µM], BAZ2B block -5.4%, JMJD2A Tudor inh -20.0% and HP1b binding inh 16.3%[57 µM].
O=C(Cn1c(-c2cccs2)cc2ccccc21)N1CCN(c2ccc(F)cc2)CC1 was read as G9a block -4.3%[59 µM], BAZ2B block -11.1%, JMJD2A Tudor inh -9.2% and HP1b binding inh 19.6%.
Screening COc1ccc(C(=O)/C=C/Nc2cccc(O)c2)cc1 returned G9a block 39.8µM*, BAZ2B block -30.5%, JMJD2A Tudor inh 10.5%, Sfp inh -10.2% and HP1b binding inh 28.7%.
Cc1ccc(NC(=O)c2sc3nc(CCl)[nH]c(=O)c3c2C)c(C)c1 was read as G9a block 35.5µM*, L3MBTL1 inh 2.6%, BAZ2B block -20.1%, JMJD2A Tudor inh -28.5%, Sfp inh 3.4% and HP1b binding inh 29.0%.
For COc1cccc(/C=C/C(=O)OCC(=O)Nc2ccc(S(=O)(=O)N3CCCC3)cc2)c1 the results were G9a block -18.0%[59 µM], L3MBTL1 inh -4.6%, BAZ2B block -26.3%, JMJD2A Tudor inh -12.6%, Sfp inh 79.4µM* and HP1b binding inh 4.2%.
`Cc1nnc(SCc2nc3sc(C(=O)O)c(C)c3c(=O)[nH]2)s1` gave L3MBTL1 inh inconclusive, BAZ2B block -37.6%, JMJD2A Tudor inh 31.6µM*, Sfp inh 8.9% and HP1b binding inh 2.6%.
Screening O=C1CN(C(=O)c2ccc(S(=O)(=O)N3CCCC3)cc2)C(c2ccccc2)c2cc(Br)ccc2N1 (stereo not drawn) returned G9a block -21.4%[59 µM], BAZ2B block -0.4%, JMJD2A Tudor inh -16.7% and HP1b binding inh 26.1%.
For Cn1c(C(C#N)C2=C(Cl)C(=O)N(c3ccccc3)C2=O)nc2ccccc21 (stereo not drawn) the results were G9a block 14.1µM*, L3MBTL1 inh inconclusive, BAZ2B block 8.91µM* and Sfp inh inconclusive.
`COCCSc1ccccc1C(=O)Nc1ccc2c(c1)OCCO2` gave G9a block 3.55µM*, BAZ2B block 2.2%, JMJD2A Tudor inh 2.3%, Sfp inh -8.7% and HP1b binding inh 58.8%.
Cc1ccc(CCC(=O)Nc2ccc(Cl)cc2)o1 was read as G9a block inconclusive, L3MBTL1 inh -9.4%, BAZ2B block inconclusive, JMJD2A Tudor inh -10.4%, Sfp inh 6.9% and HP1b binding inh 7.4%.
Cc1cc(NC(=NC2CC2)c2ccccc2)n(-c2ccccc2)n1 was read as G9a block inconclusive, BAZ2B block 5.3%, JMJD2A Tudor inh -6.2%, Sfp inh 10.7% and HP1b binding inh -12.6%.
COc1ccc(-c2n[nH]c(=S)n2-c2ccc(C)cc2)cc1OC was read as G9a block 3.98µM*, L3MBTL1 inh -0.9%, BAZ2B block -13.9%, JMJD2A Tudor inh 6.31µM*, Sfp inh inconclusive and HP1b binding inh 26.5%.
O=C(NCCc1ccc(Cl)cc1)c1cnc2n(c1=O)CCS2 was read as G9a block 44.7µM*, L3MBTL1 inh 5.2%, BAZ2B block 11.1%, JMJD2A Tudor inh -20.7%, Sfp inh 7.0% and HP1b binding inh 22.6%.
O=C(NN1C(=O)/C(=C/c2ccc(O)c([N+](=O)[O-])c2)SC1=S)c1ccccc1Cl was read as G9a block 14.1µM*, BAZ2B block 35.5µM*, JMJD2A Tudor inh inconclusive, Sfp inh -8.7% and HP1b binding inh inconclusive.
